# Laboratory results reported in publication PMC7862700, “An all-to-all approach to the identification of sequence-specific readers for epigenetic DNA modifications on cytosine”.
# Assays:
# Experiment in all cases: DAPPL (digital affinity profiling via proximity ligation, sequencing); 10 mM Tris-HCl pH 7.5, 50 mM NaCl, 1 mM DTT, 4% glycerol, room temperature, 30 min; GST-TFs on glutathione beads, 16-mer random dsDNA library, 0.1% formaldehyde crosslink after washing; high values mean tight binding
# Details in all cases: protein: recombinant; tags: N-terminal GST; dsDNA, one strand shown
# FLI1 = target: T1, FLI1 (Homo sapiens, UniProt Q01543 1-452)
# T1 sequence: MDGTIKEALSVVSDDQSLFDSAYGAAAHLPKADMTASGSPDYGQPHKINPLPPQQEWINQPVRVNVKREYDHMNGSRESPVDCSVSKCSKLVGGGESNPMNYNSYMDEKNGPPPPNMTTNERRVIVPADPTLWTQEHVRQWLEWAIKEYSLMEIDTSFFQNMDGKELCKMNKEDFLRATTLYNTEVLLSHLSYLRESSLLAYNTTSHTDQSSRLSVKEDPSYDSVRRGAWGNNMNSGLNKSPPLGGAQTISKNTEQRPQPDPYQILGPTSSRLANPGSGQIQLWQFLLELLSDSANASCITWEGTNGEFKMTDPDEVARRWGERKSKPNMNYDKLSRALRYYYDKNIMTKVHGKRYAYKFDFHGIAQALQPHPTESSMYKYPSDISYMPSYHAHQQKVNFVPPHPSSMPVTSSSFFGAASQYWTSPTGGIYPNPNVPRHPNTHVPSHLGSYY
# Outline: (§1)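 Human transcription factors carrying a GST fusion were produced in yeast, bound to glutathione beads, tagged with DNA barcodes and pooled together with a tag-only sample. Each pool was held with 200 nmole of a random double-stranded 16-mer DNA library in Tris/NaCl/DTT/glycerol buffer for 30 min at room temperature, then washed, crosslinked in 0.1% formaldehyde, proximity-ligated with BsaI/T4 ligase (1 h, 37 °C), PCR-amplified and sequenced on an Illumina NextSeq500. Binding signal is the read frequency of each hexamer for a given factor divided by its frequency in the tag-only sample.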
# ELK1 = target: T2, ELK1 (Homo sapiens, UniProt P19419 1-428)
# T2 sequence: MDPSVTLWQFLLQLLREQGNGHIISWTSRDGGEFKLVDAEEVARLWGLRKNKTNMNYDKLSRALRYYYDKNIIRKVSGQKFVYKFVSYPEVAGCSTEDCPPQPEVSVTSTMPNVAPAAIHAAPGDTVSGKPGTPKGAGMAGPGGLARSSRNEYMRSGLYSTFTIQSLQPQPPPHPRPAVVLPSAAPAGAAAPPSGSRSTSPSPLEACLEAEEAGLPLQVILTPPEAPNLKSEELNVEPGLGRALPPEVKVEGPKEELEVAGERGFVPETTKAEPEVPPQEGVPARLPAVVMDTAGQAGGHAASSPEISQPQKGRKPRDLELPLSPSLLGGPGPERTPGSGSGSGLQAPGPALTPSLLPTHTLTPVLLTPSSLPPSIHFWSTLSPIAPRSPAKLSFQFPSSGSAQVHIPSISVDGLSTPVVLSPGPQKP
# Outline: as §1
# GABPA = target: T3, GABPA (Homo sapiens, UniProt Q06546 1-454)
# T3 sequence: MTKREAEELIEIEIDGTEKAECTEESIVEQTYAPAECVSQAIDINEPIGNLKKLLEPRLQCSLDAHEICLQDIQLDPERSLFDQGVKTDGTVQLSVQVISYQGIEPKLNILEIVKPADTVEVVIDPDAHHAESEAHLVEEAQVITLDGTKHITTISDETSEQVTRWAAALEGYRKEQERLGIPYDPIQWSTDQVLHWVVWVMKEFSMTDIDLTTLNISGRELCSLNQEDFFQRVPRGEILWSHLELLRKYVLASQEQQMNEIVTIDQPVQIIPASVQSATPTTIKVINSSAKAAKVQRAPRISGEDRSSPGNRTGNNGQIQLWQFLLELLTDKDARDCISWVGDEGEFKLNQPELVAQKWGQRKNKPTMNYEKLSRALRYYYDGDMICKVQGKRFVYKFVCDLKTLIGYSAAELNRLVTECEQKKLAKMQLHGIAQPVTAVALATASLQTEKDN
# Outline: as §1
# ERG = target: T4, ERG (Homo sapiens, UniProt P11308 1-479)
# T4 sequence: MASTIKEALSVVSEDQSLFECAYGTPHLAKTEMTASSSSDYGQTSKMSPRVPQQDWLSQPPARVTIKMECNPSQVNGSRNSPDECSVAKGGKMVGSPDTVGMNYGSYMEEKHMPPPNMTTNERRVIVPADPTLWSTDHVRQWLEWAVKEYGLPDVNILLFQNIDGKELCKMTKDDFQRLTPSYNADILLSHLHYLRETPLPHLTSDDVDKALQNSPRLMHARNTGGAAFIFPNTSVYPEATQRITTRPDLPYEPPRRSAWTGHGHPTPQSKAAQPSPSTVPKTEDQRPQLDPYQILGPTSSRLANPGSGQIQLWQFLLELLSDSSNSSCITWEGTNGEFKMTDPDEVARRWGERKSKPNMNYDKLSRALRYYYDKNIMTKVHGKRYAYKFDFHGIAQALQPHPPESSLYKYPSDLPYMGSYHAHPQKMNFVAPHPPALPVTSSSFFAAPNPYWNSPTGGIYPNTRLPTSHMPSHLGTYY
# Outline: as §1
# ELF1 = ELF1 (Homo sapiens, UniProt P32519 1-619)
# Chain of ELF1 (P32519 whole entry): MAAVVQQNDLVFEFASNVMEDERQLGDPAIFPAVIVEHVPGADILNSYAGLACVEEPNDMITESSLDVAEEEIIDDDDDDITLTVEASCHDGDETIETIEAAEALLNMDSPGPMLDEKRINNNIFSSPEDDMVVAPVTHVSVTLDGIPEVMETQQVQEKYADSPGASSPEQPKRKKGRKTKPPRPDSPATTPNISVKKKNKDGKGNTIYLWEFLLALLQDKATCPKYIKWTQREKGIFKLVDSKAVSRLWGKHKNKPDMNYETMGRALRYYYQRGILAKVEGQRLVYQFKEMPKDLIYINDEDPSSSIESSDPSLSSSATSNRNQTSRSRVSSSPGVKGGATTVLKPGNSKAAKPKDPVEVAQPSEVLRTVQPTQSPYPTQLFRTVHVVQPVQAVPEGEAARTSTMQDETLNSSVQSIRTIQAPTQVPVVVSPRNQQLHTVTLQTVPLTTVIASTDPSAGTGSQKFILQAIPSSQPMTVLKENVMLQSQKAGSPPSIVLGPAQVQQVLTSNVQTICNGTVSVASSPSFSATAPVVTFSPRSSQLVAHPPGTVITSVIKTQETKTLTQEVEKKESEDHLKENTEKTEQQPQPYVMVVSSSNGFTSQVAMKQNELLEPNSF
# Outline: as §1
# EHF = target: T5, EHF (Homo sapiens, UniProt Q9NZC4 1-300)
# T5 sequence: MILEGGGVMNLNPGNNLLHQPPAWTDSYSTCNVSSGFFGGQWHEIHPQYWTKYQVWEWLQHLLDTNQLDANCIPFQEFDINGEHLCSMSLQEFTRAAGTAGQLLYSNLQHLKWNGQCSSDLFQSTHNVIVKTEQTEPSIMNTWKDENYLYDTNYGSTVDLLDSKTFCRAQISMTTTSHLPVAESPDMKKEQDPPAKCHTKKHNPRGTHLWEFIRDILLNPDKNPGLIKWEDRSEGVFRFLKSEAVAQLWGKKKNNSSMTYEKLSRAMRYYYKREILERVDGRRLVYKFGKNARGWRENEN
# Outline: as §1
# SPI1 = SPI1 (Homo sapiens, UniProt P17947 1-270)
# Outline: as §1
# SPIB = SPIB (Homo sapiens, UniProt Q01892 1-262)
# Chain of SPIB (Q01892 whole entry): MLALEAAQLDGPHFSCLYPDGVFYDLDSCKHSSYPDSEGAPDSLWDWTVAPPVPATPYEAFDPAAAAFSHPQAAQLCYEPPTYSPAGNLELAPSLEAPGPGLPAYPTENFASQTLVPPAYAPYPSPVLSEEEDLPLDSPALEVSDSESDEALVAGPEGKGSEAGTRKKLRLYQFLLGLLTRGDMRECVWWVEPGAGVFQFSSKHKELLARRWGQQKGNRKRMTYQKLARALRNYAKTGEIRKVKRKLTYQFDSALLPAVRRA
# Outline: as §1
# ELK3 = target: T6, ELK3 (Homo sapiens, UniProt P41970 1-407)
# T6 sequence: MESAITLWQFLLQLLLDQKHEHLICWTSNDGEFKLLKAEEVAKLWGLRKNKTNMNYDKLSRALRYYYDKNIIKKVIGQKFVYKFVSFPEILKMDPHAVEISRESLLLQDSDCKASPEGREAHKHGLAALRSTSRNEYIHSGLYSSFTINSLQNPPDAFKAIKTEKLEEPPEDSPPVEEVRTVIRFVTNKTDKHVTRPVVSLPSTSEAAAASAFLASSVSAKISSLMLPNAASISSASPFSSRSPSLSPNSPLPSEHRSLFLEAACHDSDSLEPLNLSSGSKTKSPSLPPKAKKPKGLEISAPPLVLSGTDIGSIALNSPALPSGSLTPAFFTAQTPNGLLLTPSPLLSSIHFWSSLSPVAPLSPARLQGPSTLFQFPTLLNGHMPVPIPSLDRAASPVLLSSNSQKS
# Outline: as §1
# FEV = target: T7, FEV (Homo sapiens, UniProt Q99581 1-238)
# T7 sequence: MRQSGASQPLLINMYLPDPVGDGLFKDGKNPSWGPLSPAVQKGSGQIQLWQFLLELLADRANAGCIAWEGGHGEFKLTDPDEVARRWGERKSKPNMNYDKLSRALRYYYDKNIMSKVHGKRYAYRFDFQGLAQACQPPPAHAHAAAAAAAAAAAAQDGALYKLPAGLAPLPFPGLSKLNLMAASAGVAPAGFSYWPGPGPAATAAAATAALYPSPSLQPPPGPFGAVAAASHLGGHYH
# Outline: as §1
# ETV5 = ETV5 (Homo sapiens, UniProt P41161 1-510)
# Chain of ETV5 (P41161 whole entry): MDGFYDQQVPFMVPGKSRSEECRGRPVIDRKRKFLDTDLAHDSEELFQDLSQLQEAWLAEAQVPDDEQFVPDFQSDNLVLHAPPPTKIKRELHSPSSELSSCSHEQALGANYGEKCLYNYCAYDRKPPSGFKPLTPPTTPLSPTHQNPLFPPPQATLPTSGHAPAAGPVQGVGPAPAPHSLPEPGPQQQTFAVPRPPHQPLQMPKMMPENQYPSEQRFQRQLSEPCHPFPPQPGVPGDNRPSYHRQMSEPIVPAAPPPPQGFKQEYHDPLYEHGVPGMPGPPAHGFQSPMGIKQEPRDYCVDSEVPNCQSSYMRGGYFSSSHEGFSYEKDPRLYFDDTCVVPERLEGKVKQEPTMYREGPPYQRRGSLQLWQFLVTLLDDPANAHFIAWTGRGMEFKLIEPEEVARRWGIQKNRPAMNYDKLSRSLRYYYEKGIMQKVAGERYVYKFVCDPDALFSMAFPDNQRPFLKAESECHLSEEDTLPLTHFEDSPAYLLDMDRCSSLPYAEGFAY
# Outline: as §1
# ELF4 = ELF4 (Homo sapiens, UniProt Q99607 1-663)
# Chain of ELF4 (Q99607 whole entry): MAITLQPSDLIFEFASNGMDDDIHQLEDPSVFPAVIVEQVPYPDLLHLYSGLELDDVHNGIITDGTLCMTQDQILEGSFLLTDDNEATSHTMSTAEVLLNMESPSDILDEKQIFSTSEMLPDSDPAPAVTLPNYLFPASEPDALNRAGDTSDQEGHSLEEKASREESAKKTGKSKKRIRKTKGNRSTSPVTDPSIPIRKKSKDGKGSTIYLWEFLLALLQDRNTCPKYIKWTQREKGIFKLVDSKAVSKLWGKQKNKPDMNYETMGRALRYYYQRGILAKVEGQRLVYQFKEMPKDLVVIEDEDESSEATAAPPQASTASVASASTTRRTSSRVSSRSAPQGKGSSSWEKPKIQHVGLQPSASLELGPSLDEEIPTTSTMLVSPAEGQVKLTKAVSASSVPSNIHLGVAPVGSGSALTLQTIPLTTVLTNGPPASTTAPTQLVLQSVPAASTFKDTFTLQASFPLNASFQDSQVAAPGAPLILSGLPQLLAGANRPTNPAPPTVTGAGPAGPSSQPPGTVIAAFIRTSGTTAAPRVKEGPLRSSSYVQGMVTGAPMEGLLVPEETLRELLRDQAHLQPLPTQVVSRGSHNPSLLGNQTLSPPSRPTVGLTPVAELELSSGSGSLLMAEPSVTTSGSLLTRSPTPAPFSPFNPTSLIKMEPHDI
# Outline: as §1
# ETV1 = ETV1 (Homo sapiens, UniProt P50549 1-477)
# Chain of ETV1 (P50549 whole entry): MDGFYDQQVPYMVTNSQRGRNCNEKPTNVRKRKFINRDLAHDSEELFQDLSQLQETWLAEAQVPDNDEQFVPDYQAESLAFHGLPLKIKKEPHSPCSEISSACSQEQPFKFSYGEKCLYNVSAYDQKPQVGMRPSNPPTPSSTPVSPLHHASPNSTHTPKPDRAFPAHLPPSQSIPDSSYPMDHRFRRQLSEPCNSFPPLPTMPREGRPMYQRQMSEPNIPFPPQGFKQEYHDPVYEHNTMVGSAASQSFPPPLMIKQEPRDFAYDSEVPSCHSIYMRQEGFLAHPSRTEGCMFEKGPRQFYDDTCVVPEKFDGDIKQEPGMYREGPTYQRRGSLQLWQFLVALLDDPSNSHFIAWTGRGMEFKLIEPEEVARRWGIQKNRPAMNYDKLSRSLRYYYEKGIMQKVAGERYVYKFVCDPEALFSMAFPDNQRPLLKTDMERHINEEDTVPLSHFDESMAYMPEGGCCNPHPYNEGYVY
# Outline: as §1
# ERF = target: T8, ERF (Homo sapiens, UniProt P50548 1-548)
# T8 sequence: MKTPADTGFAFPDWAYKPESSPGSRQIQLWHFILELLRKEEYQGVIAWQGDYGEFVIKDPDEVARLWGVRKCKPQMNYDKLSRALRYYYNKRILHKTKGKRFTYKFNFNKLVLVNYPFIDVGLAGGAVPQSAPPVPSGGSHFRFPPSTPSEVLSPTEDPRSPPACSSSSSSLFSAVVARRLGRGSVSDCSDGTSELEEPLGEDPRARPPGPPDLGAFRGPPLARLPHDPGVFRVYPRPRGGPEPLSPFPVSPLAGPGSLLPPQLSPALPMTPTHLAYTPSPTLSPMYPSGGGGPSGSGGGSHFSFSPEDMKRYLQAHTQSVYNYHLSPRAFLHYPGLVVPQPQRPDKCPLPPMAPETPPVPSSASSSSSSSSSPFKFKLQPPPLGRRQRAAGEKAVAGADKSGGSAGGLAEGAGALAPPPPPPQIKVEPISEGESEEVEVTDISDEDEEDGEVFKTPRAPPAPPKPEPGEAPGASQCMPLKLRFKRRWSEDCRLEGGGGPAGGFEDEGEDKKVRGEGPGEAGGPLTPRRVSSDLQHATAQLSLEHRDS
# Outline: as §1
# ETV3L = target: T9, ETV3L (Homo sapiens, UniProt Q6ZN32 1-361)
# T9 sequence: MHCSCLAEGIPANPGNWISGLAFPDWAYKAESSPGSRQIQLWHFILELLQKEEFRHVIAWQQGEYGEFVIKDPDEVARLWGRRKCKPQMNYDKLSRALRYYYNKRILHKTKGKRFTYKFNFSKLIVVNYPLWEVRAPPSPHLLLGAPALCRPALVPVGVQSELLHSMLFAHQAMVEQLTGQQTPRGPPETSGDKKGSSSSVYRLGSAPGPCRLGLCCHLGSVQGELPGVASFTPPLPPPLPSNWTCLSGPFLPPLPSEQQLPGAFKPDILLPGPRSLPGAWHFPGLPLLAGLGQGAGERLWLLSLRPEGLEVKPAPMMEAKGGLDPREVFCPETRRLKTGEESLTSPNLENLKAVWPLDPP
# Outline: as §1
# ETS2 = target: T10, ETS2 (Homo sapiens, UniProt P15036 1-469)
# T10 sequence: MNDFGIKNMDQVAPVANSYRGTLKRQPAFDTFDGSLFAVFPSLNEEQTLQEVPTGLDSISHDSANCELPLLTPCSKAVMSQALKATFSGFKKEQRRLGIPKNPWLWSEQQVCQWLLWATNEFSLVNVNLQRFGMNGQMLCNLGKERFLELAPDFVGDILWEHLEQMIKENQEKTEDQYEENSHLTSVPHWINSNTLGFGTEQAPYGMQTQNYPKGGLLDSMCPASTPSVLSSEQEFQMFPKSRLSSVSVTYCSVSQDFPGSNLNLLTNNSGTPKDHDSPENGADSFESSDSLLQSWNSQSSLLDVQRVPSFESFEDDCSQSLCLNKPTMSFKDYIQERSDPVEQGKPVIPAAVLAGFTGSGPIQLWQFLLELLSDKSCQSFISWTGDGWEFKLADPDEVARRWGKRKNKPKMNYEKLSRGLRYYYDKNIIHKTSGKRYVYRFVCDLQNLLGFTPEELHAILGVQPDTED
# Outline: as §1
# SPDEF = target: T11, SPDEF (Homo sapiens, UniProt O95238 1-335)
# T11 sequence: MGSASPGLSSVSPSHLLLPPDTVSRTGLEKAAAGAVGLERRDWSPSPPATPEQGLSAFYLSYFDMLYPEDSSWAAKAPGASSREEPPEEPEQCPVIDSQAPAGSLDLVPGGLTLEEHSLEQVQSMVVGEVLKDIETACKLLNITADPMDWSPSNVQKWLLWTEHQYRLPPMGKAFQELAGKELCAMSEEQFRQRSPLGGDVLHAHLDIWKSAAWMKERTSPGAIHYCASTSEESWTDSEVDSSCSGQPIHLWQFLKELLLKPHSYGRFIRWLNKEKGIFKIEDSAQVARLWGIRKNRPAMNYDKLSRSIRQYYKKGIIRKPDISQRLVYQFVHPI
# Outline: as §1
# ETV3 = target: T12, ETV3 (Homo sapiens, UniProt P41162-2 1-143)
# T12 sequence: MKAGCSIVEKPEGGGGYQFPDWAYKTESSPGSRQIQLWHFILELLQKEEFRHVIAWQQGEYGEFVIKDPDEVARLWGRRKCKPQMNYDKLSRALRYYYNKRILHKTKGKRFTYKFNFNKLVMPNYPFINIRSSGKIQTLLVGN
# Outline: as §1
# ETV6 = ETV6 (Homo sapiens, UniProt P41212 1-452)
# Chain of ETV6 (P41212 whole entry): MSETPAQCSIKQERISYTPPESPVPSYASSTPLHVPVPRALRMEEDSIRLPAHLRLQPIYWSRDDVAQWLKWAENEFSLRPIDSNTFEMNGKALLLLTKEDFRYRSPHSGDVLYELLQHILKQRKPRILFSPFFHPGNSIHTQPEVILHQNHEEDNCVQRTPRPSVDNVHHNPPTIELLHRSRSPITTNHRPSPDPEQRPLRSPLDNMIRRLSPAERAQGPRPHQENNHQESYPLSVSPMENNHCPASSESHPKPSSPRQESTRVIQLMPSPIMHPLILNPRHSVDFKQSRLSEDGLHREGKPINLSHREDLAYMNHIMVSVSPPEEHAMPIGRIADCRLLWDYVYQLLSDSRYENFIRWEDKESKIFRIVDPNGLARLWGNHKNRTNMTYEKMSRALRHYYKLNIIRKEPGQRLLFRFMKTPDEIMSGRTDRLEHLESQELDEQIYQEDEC
# Outline: as §1
sequence,measurement,setting,value
ACGACC,binding signal,FLI1,"1.18 fold enrichment (6-mer frequency, TF over GST control)"
same,binding signal,ELK1,"1.21 fold enrichment (6-mer frequency, TF over GST control)"
same,binding signal,GABPA,"1.11 fold enrichment (6-mer frequency, TF over GST control)"
same,binding signal,ERG,"1.1 fold enrichment (6-mer frequency, TF over GST control)"
same,binding signal,ELF1,"1.21 fold enrichment (6-mer frequency, TF over GST control)"
same,binding signal,EHF,"1.1 fold enrichment (6-mer frequency, TF over GST control)"
same,binding signal,SPI1,"1.03 fold enrichment (6-mer frequency, TF over GST control)"
same,binding signal,SPIB,"1.07 fold enrichment (6-mer frequency, TF over GST control)"
same,binding signal,ELK3,"1.31 fold enrichment (6-mer frequency, TF over GST control)"
same,binding signal,FEV,"1.22 fold enrichment (6-mer frequency, TF over GST control)"
same,binding signal,ETV5,"1.17 fold enrichment (6-mer frequency, TF over GST control)"
same,binding signal,ELF4,"1.26 fold enrichment (6-mer frequency, TF over GST control)"
same,binding signal,ETV1,"1.2 fold enrichment (6-mer frequency, TF over GST control)"
same,binding signal,ERF,"1.11 fold enrichment (6-mer frequency, TF over GST control)"
same,binding signal,ETV3L,"1.18 fold enrichment (6-mer frequency, TF over GST control)"
same,binding signal,ETS2,"1.15 fold enrichment (6-mer frequency, TF over GST control)"
same,binding signal,SPDEF,"1.2 fold enrichment (6-mer frequency, TF over GST control)"
same,binding signal,ETV3,"1.24 fold enrichment (6-mer frequency, TF over GST control)"
same,binding signal,ETV6,"1.19 fold enrichment (6-mer frequency, TF over GST control)"
